From ChEMBL document CHEMBL3988442, “University of Dundee, Small-Polar-MMV Screening Library” (2021)
Out of some 38,000 compounds screened, about 1,200 (3.2%) showed an effect of 50% or more. The median lay at about -58%. What follows is part of a selection rich in strong results, with near analogues and random picks from the rest.

system: Plasmodium falciparum; assay: Calibr Malaria Delayed Death Assay SOP; format: functional, organism-based; parameters: scale not given: in the data most compounds retested in dose-response had high values; conditions: concentration 4.99e-06 (unit not given; other assays of the set use mol/L)

| SMILES | Percent Effect |
| --- | --- |
| O=c1oc2ccccc2n1CCCN1CCCC1c1ccc(O)cc1 (stereo not given) | 52.75% |
| CS(=O)(=O)NC1CC2(CCN(CCF)CC2)Oc2ccccc21.O=C(O)C(F)(F)F (stereo not given) | -76.24% |
| Cc1c(C(C)N)cnn1-c1cccc2ccccc12 (stereo not given) | 74.08% |
| COc1cccc(CN2CCCC2c2c(C)nn(C)c2C)c1 (stereo not given) | 21.41% |
| CCCOC1CCCN(c2ccnc(C(=O)NCc3ccco3)c2)C1 (stereo not given) | 63.16% |
| Cc1sc2nc(CCN)nc(N3CCS(=O)(=O)CC3)c2c1C | -119.4% |
| CN(C)[C@@H]1CCN(c2ncccn2)[C@H]1Cc1cccnc1.O=C(O)C(F)(F)F.O=C(O)C(F)(F)F | 10.59% |
| CCC(=O)NC(c1cccnc1)c1cc(C)ccc1C (stereo not given) | -105.8% |
| COC[C@H]1CN(CC2CC2)C(=O)[C@@H]2CCN(Cc3ccoc3)CC[C@H]12.O=C(O)C(F)(F)F | -86.79% |
| Cc1nc(N)ccc1CC1COc2ccccc2C1 (stereo not given) | 39.32% |
| Cc1nn(CC(=O)O)c(C)c1NS(=O)(=O)c1cc2ccccc2s1 | -90.75% |
| O=C(c1cc(Cl)ccc1OC1CCN(C2CCCC2)CC1)N1CC(O)C1 | -105.7% |
| COc1ccc(CNCCC(=O)N2CCc3sccc3C2)cc1O | 34.01% |
| CCOCCN1CCN(CC(O)c2cc(Cl)ccc2Cl)CC1 (stereo not given) | 77.57% |
| Cc1cc(CS(=O)(=O)NC2CCCCC2)on1 | -56.68% |
| COc1cc(C(=O)NS(=O)(=O)c2cc(Cl)sc2Cl)ccc1OC(F)F | -57.9% |
| CCCc1ccc(C(=O)N2CCc3c(nc(C)nc3N(C)C)C2)cc1 | -63.88% |
| O=C(Cn1cnnn1)NC(c1ccccc1)c1ccc2c(c1)CCCO2 (stereo not given) | -75.22% |
| COCC(O)CN1CCC(=O)N(CC(=O)C(C)(C)C)Cc2ccccc21 (stereo not given) | 3.723% |
| Cc1c(Br)cccc1C(=O)NCC1CCNCC1.Cl | -131.1% |
| COc1ccccc1C1(CNCc2cccc(C#N)c2)CCOCC1 | 66.05% |
| O=S(=O)(C1CC1)N1CCc2ncnc(N3CCOCC3)c2CC1 | -72.08% |
| CCn1cc(CN2CCCC(c3[nH]ncc3-c3ccc(C)cc3)C2)cn1 (stereo not given) | 60.35% |
| C[C@@H]1CN(C2(C(=O)N3CCSCC3)Cc3ccccc3C2)C[C@H](C)O1 | -246.9% |
| CC(C#N)CSc1ccccc1NCC(=O)NC1CCCCC1 (stereo not given) | -62.9% |

| SMILES | Percent Effect |
| --- | --- |
| CO[C@@H]1CCN(Cc2nccs2)C[C@@H]1Cc1cccc(C)c1.O=C(O)C(F)(F)F | -13.39% |
| O=C(CN1CCOc2ccc(Cl)cc21)NCCCn1ccnc1 | -34.55% |
| O=C1N(Cc2cccc(F)c2F)CCCC1(O)CNC1CCCC1 (stereo not given) | 59.35% |
| Cc1noc(C)c1CNc1c(N2CCCC2)cccc1N1CCCC1 | -39.5% |
| COc1ccccc1CN1CCCC(n2cccn2)C1 (stereo not given) | 31.44% |
| CC(C)NC(=O)N1CCCC2(CC(C(=O)Nc3ccccc3)=NO2)C1 (stereo not given) | -67.17% |
| Cc1ccc(C(=O)N2CCN(c3ccnc4ccsc34)CC2)o1 | 5.694% |
| CC(C)[C@@H]1CN(CCOc2ccc(Cl)cc2)C[C@H]1NS(C)(=O)=O | 45.65% |
| Cn1ccnc1CNC[C@H]1Cn2cc(-c3ccccc3)nc2CO1 | 55.94% |
| Cc1ccc2nc(C3CCCN3C(=O)c3cc(=O)[nH]c(=O)[nH]3)[nH]c2c1 (stereo not given) | -24.73% |
| CCn1c(CN(C)Cc2cnc(C)s2)nc2cc(F)ccc21 | -16.92% |
| CN1CC=C(CCN(C)C(=O)CCc2ccccc2)CC1 | 19.5% |
| CCN(Cc1csc(C)n1)c1cccc(CO)c1 | -39.75% |
| COCC1CC2(CCN(Cc3ccco3)CC2)CN1C(C)C.O=C(O)C(F)(F)F.O=C(O)C(F)(F)F (stereo not given) | 63.6% |
| CCc1noc(C)c1C(=O)NCc1cc[nH]n1 | -11.39% |
| CCc1ccc(CN2CCC3(CC2)CN(c2cnn(C)c2)C(=O)CO3)o1.O=C(O)C(F)(F)F.O=C(O)C(F)(F)F | -59.96% |
| NC(=O)C1CCN(c2nccc(-c3c[nH]nc3C3CCCCC3)n2)CC1 | 12.3% |
| COc1cccc([C@@H]2CCN(Cc3c[nH]c(C)n3)C[C@H]2O)c1 | -37.12% |
| O=C(c1ccn(-c2ccc(F)cc2)n1)N(CCO)Cc1cccnc1 | -20.41% |
| CN1[C@H](CN2CCCC2)C[C@@H]2CN(Cc3ccoc3)CC[C@@H]21.O=C(O)C(F)(F)F.O=C(O)C(F)(F)F.O=C(O)C(F)(F)F | 57.43% |
| COc1ccccc1-c1ncc(CN2CCCC[C@H](N(C)C)C2)s1 | 69.91% |
| CCCOC1Sc2nnc(C)n2N=C1c1ccccc1 (stereo not given) | -105.9% |
| CN1CCCCC1C(=O)N1CCN(c2ccccc2C#N)CC1 (stereo not given) | 8.936% |
| CCc1c(C)n(CCC#N)c2nc3ccccc3n2c1=O | -59.08% |
| CC(C(=O)NCc1ccco1)N1CCN(Cc2nccn2C)CC1 (stereo not given) | -39.34% |

| SMILES | Percent Effect |
| --- | --- |
| Cc1cccc(C(C(=O)N2CC(Oc3ccccc3F)C2)N(C)C)c1 (stereo not given) | -1.988% |
| O=C(O)C(F)(F)F.O=C(O)C(F)(F)F.O=C(O)[C@]12CCCN(Cc3ccsc3)C[C@H]1CN(c1ccccn1)C2 | -252.9% |
| O=C(Nc1ccccc1Oc1cccc(F)c1)C1CCS(=O)(=O)C1 (stereo not given) | -81.74% |
| CCC(O)(CNCc1ncc[nH]1)c1ccc(Br)cc1 (stereo not given) | 65.85% |
| CCn1cc(CN2CCN(Cc3cccc(OC)c3)C(=O)C2)cc1C#N | 47.6% |
| Cc1cnc(NC(=O)c2ccc(-n3ncc(C#N)c3N)cc2)s1 | -56.37% |
| Cc1ccc(NC(=O)N2CC[C@@H](O)C2)c(-c2nc(C3CC3)no2)c1 | -83.22% |
| CN1CCO[C@@H]2CN(S(=O)(=O)c3cccnc3)C[C@@H]2C1.O=C(O)C(F)(F)F.O=C(O)C(F)(F)F | -85.76% |
| CCN(CC)Cc1ccc(C(=O)NC2CCc3cc(Br)ccc32)o1 (stereo not given) | 46.2% |
| CN(C)CCNC(=O)c1cc2c(s1)CCN2S(C)(=O)=O | -66.69% |
| Cc1cc(CN(C)C(=O)c2ccc(OCC(F)(F)F)nc2)no1 | -117.9% |
| Cc1c(C(=O)NCCC(C)C)nnn1-c1cccc2c1CCN(C)C2 | -15.36% |
| CCOC(=O)C1(CCOC)CCCN(Cc2nccn2CC)C1 (stereo not given) | 6.985% |
| Cn1cc(-c2ncnc3c2CCN(C(=O)c2cnccn2)CC3)cn1 | -80.91% |
| CC(=O)c1ccc(CNC(=O)c2c(C)cc(C)cc2C)nc1C | -62.27% |
| NC(=O)C1CN(c2ccc3cc(Br)ccc3n2)CCO1 (stereo not given) | -657.4% |
| O=C1CC(NCc2cccc(O)c2)CN1CCc1cccc(Cl)c1 (stereo not given) | -115.5% |
| O=C1CC(c2cccs2)c2sc(C(=O)O)c(-c3ccccc3)c2N1 (stereo not given) | -70.62% |
| CC(Nc1ccc(Br)cc1)c1nc(C2CC2)no1 (stereo not given) | -70.57% |
| CCN1CCN(c2ccc(F)cc2C(C)NCc2nc(C)no2)CC1 (stereo not given) | 4.183% |
| O=C(NCCC1CCN(CC(F)(F)F)CC1)C1CCCO1 (stereo not given) | -133.7% |
| Cn1ccnc1CN1CCC2(CC1)CN(Cc1cccnc1)C(=O)CO2.O=C(O)C(F)(F)F.O=C(O)C(F)(F)F | -38.55% |
| Cc1ccc(S(=O)(=O)NCCCN2CCC(O)CC2)cc1Cl | 19.72% |
| CC1CC(=O)c2cc(C(=O)N3CCc4ccccc43)c(=O)[nH]c2C1 (stereo not given) | -103.7% |
| Cc1nnc(C(C)NCC2(c3ccc(Cl)cc3)CCCC2)o1 (stereo not given) | -5.972% |

| SMILES | Percent Effect |
| --- | --- |
| CC(C)Nc1nc(-c2ccccc2)nc2c1CCN(C(=O)C1CC1)CC2.O=C(O)C(F)(F)F | 24.24% |
| COCCN(Cc1ccoc1)S(=O)(=O)c1cccc(C(F)(F)F)c1 | -154.4% |
| CCCS(=O)(=O)N1CCN(C(C)(C)CO)CC1 | -101.2% |
| Cc1cccc(CNC(CN2CCN(C)CC2)c2ccccc2)c1 (stereo not given) | 83.13% |
| CCOc1ccc2nc(CN3CCOC(CN)C3)ccc2c1 (stereo not given) | -11.41% |
| CN(Cc1cccc(F)c1)C1CCN(CCc2ccccn2)CC1 | -78.69% |
| Cl.Cl.OC(CN1CCN(Cc2ccc(F)c(F)c2)CC1)C1CC1 (stereo not given) | -18% |
| N#Cc1cc(C#N)c(SCCC(=O)Nc2ccc(F)cc2)nc1N | 10.11% |
| Cc1cc(C2CCCN(CC(=O)Nc3nc4c(s3)CCC4)C2)n[nH]1 (stereo not given) | 86.8% |
| CN1CCC2(CC1)CN(C(=O)c1ccncc1)Cc1ccccc12 | -65.66% |
| CC(=O)N1CCN2C[C@H](CO)[C@@H](c3ccccc3)[C@H]2C1 | -67.98% |
| CC1CCN(CCNC(=O)c2ccn(-c3ccc(F)cc3)n2)CC1 | 59.32% |
| COCCC(=O)N1CCC2(CCN(Cc3ccc(C)cc3)CC2)C1.O=C(O)C(F)(F)F | -50.1% |
| CN(Cc1ccccc1)c1ncccc1CNC1CN2CCC1CC2 (stereo not given) | 62.39% |
| CCOCCN1CCN(CC(O)c2ccc(C)c(C)c2)CC1 (stereo not given) | -16.95% |
| c1ccc(Cc2noc(CN3CCCC(Cn4cncn4)C3)n2)cc1 (stereo not given) | -77.91% |
| Clc1cc(CN2CCCN3CCCC3C2)c2ncccc2c1 (stereo not given) | 88.94% |
| CN(C)[C@@H]1CCN(c2ncc(F)cn2)[C@H]1Cc1cccnc1.O=C(O)C(F)(F)F.O=C(O)C(F)(F)F | -22.18% |
| Cc1cnn(CC2CN(Cc3nc(C4CC4)no3)CCO2)c1 (stereo not given) | -0.1422% |
| COc1cc(S(=O)(=O)N2CCc3cc(Br)ccc32)cc(C(=O)O)c1OC | -66.42% |
| CN1CCOC(CNCC(=O)NCCC2=CCCCC2)C1 (stereo not given) | -80.77% |
| CC(C)(C)c1noc(CCC(=O)N2CCN(Cc3ccc(Cl)s3)CC2)n1 | -118.6% |
| CN1CCCc2c1nc1c(c2N)CCCC1.O=C(O)C(=O)O | 75.22% |
| CCCN1CCCN(S(=O)(=O)c2cnc3onc(C)c3c2)CC1 | -59.23% |
| CNC(=O)c1ccc(CNC(=O)c2ccc(Cl)cc2F)cc1 | -28.69% |
